# Laboratory results from PubChem BioAssay AID449739 (Vanderbilt High Throughput Screening Facility, 2010).
# In all, about 100,000 compounds went through this assay and about 4,200 (4.2%) were called active.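 Rule for the calls: active = single-dose well whose peak fluorescence ratio is a statistical outlier from its plate by either plate-standardised score or position-corrected B-score; inactive = the rest.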 The entries come from a sample that favours actives as a whole.
# Target: Voltage-dependent T-type calcium channel subunit alpha-1H (Homo sapiens) (UniProt O95180)
# Sequence (O95180 whole entry, looked up): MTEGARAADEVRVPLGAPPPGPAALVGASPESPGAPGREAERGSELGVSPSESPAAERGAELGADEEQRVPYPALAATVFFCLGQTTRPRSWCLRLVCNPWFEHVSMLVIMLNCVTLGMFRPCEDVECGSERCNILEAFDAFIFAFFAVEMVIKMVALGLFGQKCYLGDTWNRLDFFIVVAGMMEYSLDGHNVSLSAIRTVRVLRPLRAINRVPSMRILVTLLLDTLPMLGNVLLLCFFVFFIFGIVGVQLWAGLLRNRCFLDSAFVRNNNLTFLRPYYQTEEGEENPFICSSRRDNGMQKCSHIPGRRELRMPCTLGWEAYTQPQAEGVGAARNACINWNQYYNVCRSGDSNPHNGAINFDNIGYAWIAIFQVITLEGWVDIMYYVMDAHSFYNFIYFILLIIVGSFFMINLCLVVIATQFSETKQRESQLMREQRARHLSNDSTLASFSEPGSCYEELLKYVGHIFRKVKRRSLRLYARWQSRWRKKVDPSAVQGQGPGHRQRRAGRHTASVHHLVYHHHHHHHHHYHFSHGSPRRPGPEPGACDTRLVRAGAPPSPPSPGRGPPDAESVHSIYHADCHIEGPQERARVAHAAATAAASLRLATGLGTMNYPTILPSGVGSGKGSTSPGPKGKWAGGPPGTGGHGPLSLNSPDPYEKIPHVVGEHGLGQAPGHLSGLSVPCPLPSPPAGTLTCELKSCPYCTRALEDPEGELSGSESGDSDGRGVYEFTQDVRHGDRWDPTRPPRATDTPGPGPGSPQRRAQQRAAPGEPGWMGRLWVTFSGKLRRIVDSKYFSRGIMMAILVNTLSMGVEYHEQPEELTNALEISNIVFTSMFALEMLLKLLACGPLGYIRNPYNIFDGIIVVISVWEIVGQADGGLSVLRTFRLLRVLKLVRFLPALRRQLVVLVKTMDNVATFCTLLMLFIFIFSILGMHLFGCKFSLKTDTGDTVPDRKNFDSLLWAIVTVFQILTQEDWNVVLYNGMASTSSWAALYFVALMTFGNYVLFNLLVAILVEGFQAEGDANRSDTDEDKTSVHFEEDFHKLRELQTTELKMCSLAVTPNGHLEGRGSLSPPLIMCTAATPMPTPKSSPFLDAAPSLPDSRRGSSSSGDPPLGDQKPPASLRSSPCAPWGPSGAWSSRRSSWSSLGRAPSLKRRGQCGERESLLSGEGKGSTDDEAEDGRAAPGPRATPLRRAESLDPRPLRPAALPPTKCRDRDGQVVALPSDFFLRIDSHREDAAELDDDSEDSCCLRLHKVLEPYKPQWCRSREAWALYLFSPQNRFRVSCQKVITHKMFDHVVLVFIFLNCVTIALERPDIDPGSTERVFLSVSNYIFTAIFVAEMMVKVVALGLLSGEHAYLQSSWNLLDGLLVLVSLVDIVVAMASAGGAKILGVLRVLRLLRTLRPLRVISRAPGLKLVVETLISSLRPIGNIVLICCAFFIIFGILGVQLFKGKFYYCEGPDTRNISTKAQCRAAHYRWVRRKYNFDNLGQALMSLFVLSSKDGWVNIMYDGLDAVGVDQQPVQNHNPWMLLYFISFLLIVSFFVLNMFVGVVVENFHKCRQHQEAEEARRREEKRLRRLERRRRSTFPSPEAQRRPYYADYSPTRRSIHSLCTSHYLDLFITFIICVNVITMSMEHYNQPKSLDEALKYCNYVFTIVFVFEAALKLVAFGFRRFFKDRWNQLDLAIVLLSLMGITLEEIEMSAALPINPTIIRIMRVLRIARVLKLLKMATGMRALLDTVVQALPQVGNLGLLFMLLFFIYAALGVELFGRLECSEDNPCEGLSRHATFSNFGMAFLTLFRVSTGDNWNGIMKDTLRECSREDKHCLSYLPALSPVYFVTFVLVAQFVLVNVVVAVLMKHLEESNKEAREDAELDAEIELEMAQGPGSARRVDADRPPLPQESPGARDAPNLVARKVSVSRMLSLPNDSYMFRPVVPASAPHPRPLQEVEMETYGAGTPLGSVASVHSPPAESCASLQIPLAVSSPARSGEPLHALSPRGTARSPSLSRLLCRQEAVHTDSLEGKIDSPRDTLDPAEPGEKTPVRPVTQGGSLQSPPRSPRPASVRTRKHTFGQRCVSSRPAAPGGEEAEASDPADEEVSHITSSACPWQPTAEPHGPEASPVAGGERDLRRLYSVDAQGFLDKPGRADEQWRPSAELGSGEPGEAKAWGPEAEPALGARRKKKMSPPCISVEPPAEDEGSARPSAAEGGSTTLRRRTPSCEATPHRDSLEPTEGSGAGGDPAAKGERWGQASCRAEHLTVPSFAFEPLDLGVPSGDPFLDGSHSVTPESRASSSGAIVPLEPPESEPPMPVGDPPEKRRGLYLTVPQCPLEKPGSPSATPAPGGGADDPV
# Assay: Cav3.2 calcium influx blockers – cell-based, Fluo-4 calcium fluorescence, FDSS, MLSMR library, primary screen (AID 449739)
# Settings: Cav3.2-expressing cells, at 10 µM, stronger effect = lower value
row,Compound,B-score
1,CCC(=O)Nc1ccc(C(=O)Nc2cc(C)on2)cc1,0.744 (inactive)
2,O=C(c1ccccc1Oc1ccccc1)N1CCN(c2ccc(F)cc2)CC1,-4.99 (active)
3,CCn1c(CNc2ccc(OC)cc2)nnc1SCC(=O)c1ccc(OC)cc1,0.231 (inactive)
4,COc1ccc(C(=O)Nc2ccccc2C(=O)N/N=C/c2ccc(O)c(OC)c2)cc1,0.134 (inactive)
5,CNC(=O)CSc1nnc(CCc2ccccc2)n1-c1ccccc1,-0.00574 (inactive)
6,O=C(Cc1ccc(-n2c(=O)c3sccc3n(Cc3ccc(F)cc3)c2=O)cc1)NCc1ccco1,-0.875 (inactive)
7,O=C(CN1CCOCC1)Nc1ccccc1,-0.393 (inactive)
8,N#CCc1c(C#N)c(N)nc(N2CCCC2)c1C#N,0.949 (inactive)
9,CCOc1ccc(C(CCc2ccccc2)NC(=O)c2ccc(OC)c(OC)c2)cc1OCC (configuration not stated),-1.85 (inactive)
10,O=C1CCC(=O)N(O)CCCCCNC(=O)CCC(=O)N(O)CCCCCNC(=O)CCC(=O)N(O)CCCCCN1,0.127 (inactive)
11,CNC(=O)CN1C(=O)c2ccccc2S1(=O)=O,0.319 (inactive)
12,O=C(NC1CC1)c1ccc2c(c1)NC(=O)c1ccccc1S2,-0.133 (inactive)
13,O=C(NCCC1=CCCCC1)C1CCN(Cc2cnn(-c3ccccc3)c2-n2cccc2)CC1,-5.79 (active)
14,O=C1N[C@@H](Cc2ccccc2)C(=O)N2[C@@H]3N(S(=O)(=O)c4ccc(F)cc4)c4ccccc4[C@]3(Br)C[C@@H]12,0.27 (inactive)
15,COc1ccc(SCCN2CCN(CC(C)C)CCC2=O)cc1,0.677 (inactive)
16,CCO[C@H]1OC(C(=O)Nc2ccccc2)=C[C@@H](C2CC2)[C@@H]1CCCO,0.964 (inactive)
17,C=CCn1c(SCc2c(C(=O)OC)sc(N)c2C(=O)OC)nnc1-c1ccc(Cl)cc1,-3.5 (active)
18,C=C(Br)Cn1c(CCCC)nc2ccccc21,-3.88 (active)
19,O=C(NC1CC1)C1=C[C@H](c2c[nH]c3ccccc23)C[C@H](OCc2ccc(CO)cc2)O1,-0.0426 (inactive)
20,CCOC(=O)CSC1=C(C#N)C(c2ccco2)C(C(=O)OCc2ccccc2)=C(C)N1 (configuration not stated),-3.01 (inactive)
21,COc1cccc(N2CC(C(=O)Nc3c(C)cccc3C)CC2=O)c1 (configuration not stated),0.386 (inactive)
22,N=c1c2c(-c3ccccc3)c(-c3ccccc3)n(Cc3ccccc3)c2ncn1CCCO,-7.3 (active)
23,Cc1ccc(-c2cc(=O)c3ccc(F)cc3[nH]2)cc1,-1.19 (inactive)

row,Compound,B-score
1,O=C(CSc1nnc(-c2ccco2)n1Cc1ccccc1)NC(=O)NCc1ccco1,-1.76 (inactive)
2,Cc1[nH]n(-c2cccc(Cl)c2)c(=O)c1/C=N/n1c(C)nc2ccccc2c1=O,-5.96 (active)
3,CCOC(=O)c1cc(NC(=O)c2ccc(Cl)cc2)c(=O)oc1-c1ccccc1,-0.21 (inactive)
4,CCOC(=O)/C=C/c1ccc(C(F)(F)F)cc1S(=O)(=O)NC(C)(C)C,0.0548 (inactive)
5,CCSc1nnc(-c2cc3c(s2)-c2ccccc2CC3)o1,0.187 (inactive)
6,N=c1n(Cc2ccc(Cl)cc2)c2ccccc2n1CC(O)c1ccco1 (configuration not stated),-3.51 (active)
7,COC(=O)c1sccc1NC(=O)CSc1ccccc1NS(=O)(=O)c1cc(Cl)ccc1Cl,-4.82 (active)
8,O=C(c1cc2sccc2n1Cc1ccc(F)cc1)N1CCc2ccccc21,-3.42 (inactive)
9,COc1ccc(OC)c(/C=N/NC(=O)CSc2nnc(C)n2-c2ccccc2)c1,2 (inactive)
10,Cn1cc(CCC(=O)NCc2ccc3c(c2)OCO3)c2ccccc21,-2.19 (inactive)
11,Cc1ccccc1CSCCNC(=O)c1ccc(N(C)S(=O)(=O)c2ccccc2)cc1,-5.82 (active)
12,O=C(NCC(=O)N(Cc1cccs1)C(C(=O)NC1CCCCC1)c1ccco1)c1cccs1 (configuration not stated),-6.73 (active)
13,Cc1cn(C)c(=O)n(C)c1=O,0.776 (inactive)
14,CC(C)C[C@H](CO)Nc1nc(N(C)c2cccc(Cl)c2)c2ncn(C(C)C)c2n1,-3.33 (active)
15,COC(=O)C(C)n1cnc2c(nnn2-c2cccc(Cl)c2)c1=O (configuration not stated),-0.438 (inactive)
16,COc1ccc(C(=O)CN(C(=O)c2ccc(Cl)cc2)N2C(=O)c3ccccc3C2=O)cc1,-1.99 (inactive)
17,CCOc1ccc(-c2nnn(CC(=O)N3CCN(c4ccc(F)cc4)CC3)n2)cc1OCC,0.122 (inactive)
18,O=C(CC(Cc1ccccc1)C(=O)O)NCCc1ccc2c(c1)OCO2 (configuration not stated),-0.225 (inactive)
19,COC(=O)[C@H](Cc1ccccc1)NC(=O)[C@@H]1C[C@H]1[C@@H](NC(=O)OCc1ccccc1)c1ccccc1,0.0644 (inactive)
20,CCOC(=O)/C=C/CN(C(=O)OC(C)(C)C)S(=O)(=O)N1CC=CC1,0.152 (inactive)
21,O=C(NC1=NCCS1)[C@H](Cc1ccccc1)N1C(=O)c2ccccc2C1=O,-0.0971 (inactive)
22,N#Cc1ccc(-c2ccc(F)cc2)nc1Sc1ccccc1,-0.0447 (inactive)
23,O=C(Nc1ccccc1)O/N=C1\CCCCC1c1ccc([N+](=O)[O-])cc1[N+](=O)[O-] (configuration not stated),-1.88 (inactive)

row,Compound,B-score
1,COc1ccc(CC(=O)Nc2sc(Cc3ccccc3)c(C)c2C(N)=O)cc1,-0.493 (inactive)
2,CC(C)C(=O)OCC(=O)Nc1ccc2c(c1)CCC2,0.246 (inactive)
3,c1ccc(-c2nnc(SCc3nc4ccccc4[nH]3)o2)cc1,-1.58 (inactive)
4,Cc1ccc(C2(c3ccc(C)cc3)NC(=O)N(Cc3c(C)noc3C)C2=O)cc1,-6.31 (active)
5,COC(C[C@@H]1O[C@@H]1C(=O)[C@H](C)OCc1ccccc1)OC,-0.00689 (inactive)
6,O=C(c1cccc2ccccc12)N1CCN(c2ccccc2F)CC1,-2.56 (inactive)
7,Cc1ccc(Nc2nc(-c3sc(NC(=O)c4ccccc4)nc3C)cs2)cc1,-0.00441 (inactive)
8,COCC(C)NC(=O)c1ccc(-n2nc(C(F)(F)F)cc2-c2cccs2)cc1 (configuration not stated),-0.0574 (inactive)
9,CCN1CCN(CCCCOc2ccccc2F)CC1,0.893 (inactive)
10,COc1ccc(-n2c(SCC(=O)Nc3sc4c(c3C#N)CCCC4)nnc2-c2ccc(O)cc2)cc1,-0.184 (inactive)
11,O=C(NCc1cc(C(F)(F)F)cc(C(F)(F)F)c1)C1CC(c2cccc(F)c2)=NO1 (configuration not stated),-0.916 (inactive)
12,O=C(CNC(=O)Cc1ccccc1)NCC(=O)OCC(=O)c1ccccc1Cl,0.107 (inactive)
13,CC1=C(C(=O)Nc2ccccc2)C(c2ccco2)C(C#N)=C(SCC(N)=O)N1 (configuration not stated),-0.16 (inactive)
14,Cc1cc(C)cc(NC(=O)CSCc2cnn(-c3ccccc3)c2-n2cccc2)c1,-2.22 (inactive)
15,O=c1oc2cc(O)ccc2cc1-c1ccc(F)cc1,-0.437 (inactive)
16,O=C(N/N=C/c1ccc(O)c(O)c1)C1c2ccccc2Oc2ccccc21,1.05 (inactive)
17,Cc1noc(C)c1S(=O)(=O)N(CC(=O)Nc1ccc2c(c1)OCCO2)c1ccc(C(C)C)cc1,-2.62 (inactive)
18,FC(F)(F)c1cccc(NC(=S)Nc2cccc(Cl)c2)c1,-7.17 (active)
19,Cc1nn(C)cc1/C=N/NC(=O)c1sc2ccccc2c1Cl,2.17 (inactive)
20,N#CC1=C(N)N(c2ccc(F)cc2)C(=O)C1,-0.201 (inactive)
21,CC(C)(C)C(=O)Nc1ccc(C(=O)N/N=C/c2ccccc2OC(=O)c2ccc(Cl)cc2Cl)cc1,-2.74 (inactive)
22,CS(=O)(=O)N1CCN(c2ccc(C(=O)NC3C4CC5CC(C4)CC3C5)cc2[N+](=O)[O-])CC1 (configuration not stated),0.716 (inactive)
23,CCOc1ccc2c(c1)cc(CN(C(=O)CC)C1CCCCC1)c1nnnn12,-4.82 (active)

row,Compound,B-score
1,C=C(C)COc1ccc(-c2n[nH]c(C)c2-c2ccccc2OC)c(O)c1,-1.28 (inactive)
2,CCn1c(Cc2ccccc2)nnc1SCC(=O)Nc1ccccc1,0.0752 (inactive)
3,CCOc1[nH]n(-c2ccc(Cl)cc2)c(=O)c1C=Nc1ccc(O)cc1,-0.0117 (inactive)
4,CCN(CC)S(=O)(=O)c1ccc(N(C)Cc2ccc(C(F)(F)F)cc2)nc1,-5.7 (active)
5,CCOC(=O)c1ccc(N2C(=O)CC(N3CC(C)OC(C)C3)C2=O)cc1 (configuration not stated),0.246 (inactive)
6,CCCCCCn1c(CN2CCCC(C)C2)nc2c1c(=O)n(C)c(=O)n2C (configuration not stated),-3.75 (active)
7,CCCCOC(=O)c1ccc(N2C(=O)CC(N3CCN(C/C=C/c4ccccc4)CC3)C2=O)cc1 (configuration not stated),-6.05 (active)
8,Cc1cc2ncn(CCCCOc3ccccc3)c2cc1C,-4.34 (active)
9,Cc1nn(C)cc1C(=O)NNC(=S)Nc1ccc(Cl)cc1,-0.0884 (inactive)
10,C=CCn1c(COc2ccccc2)nnc1SCC(=O)NCC(=O)OCC,0.062 (inactive)
11,O=C(CSc1nnc(-c2cccs2)n1-c1ccccc1)NCc1ccco1,0.148 (inactive)
12,CC1(C)S[C@@H]2[C@H](N=CN3CCCCCC3)C(=O)N2[C@H]1C(=O)O,0.247 (inactive)
13,Fc1ccc(-c2nnc(CSc3nnc(-c4ccc5c(c4)OCO5)o3)o2)cc1,-0.34 (inactive)
14,CN(C)c1ccc(NC(=S)N(CCc2ccccc2)C2CC(=O)N(c3c(Cl)cccc3Cl)C2=O)cc1 (configuration not stated),-7.09 (active)
15,CCOc1ccc2[nH]c(=O)c(CN(Cc3nnnn3Cc3ccccc3)CC3CCCO3)cc2c1 (configuration not stated),-0.479 (inactive)
16,Cc1ccc(-n2c(SCC(=O)Nc3ccc4c(c3)OCO4)nnc2-c2ccoc2C)cc1,-0.45 (inactive)
17,CCCCNC(=O)c1onc(CSc2cccc(OC)c2)c1C(=O)O,-0.115 (inactive)
18,O=c1c(-c2ccccc2)coc2cc(O)ccc12,1.09 (inactive)
19,CC1C/C(=N/NC(=O)c2cccs2)CC(C)(C)C1 (configuration not stated),0.092 (inactive)
20,COc1ccc(C(=O)NC(=S)NNC(=O)CCc2ccccc2)cc1,-4.4 (active)
21,NC1=NC[C@@H](Cc2ccc(O)cc2)N1CC1CCCCC1,0.0175 (inactive)
22,COc1ccc(-c2nc3c(s2)CCc2onc(-c4ccc(Br)cc4)c2-3)cc1,0.734 (inactive)
23,C=C1CCN([C@@H](Cc2ccccc2)C(=O)N2CCOCC2)S(=O)(=O)c2ccccc21,0.119 (inactive)
